# Results published in the supplement of paper PMC10037445.
# Whole data set: some 2,900 compounds, median “NF-kB SEAP reporter activity, fold change vs agonist alone” near 0.99, cut for the highest 2% near 2.6. Only a selection was taken, and the highest values are over-represented in it overall.
# Experiments:
# RAW-Dual [1] = test: NF-kB SEAP reporter activity, fold change vs agonist alone; cytotoxicity flag (confluency mask): cytotoxic (confluency <70% of control); higher = enhanced NF-kB activity
# Method in brief: (§1)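 Reporter activity is given as fold change relative to agonist-alone wells. To measure it, 50 nL of library stock was pin-tooled onto RAW-Dual macrophages (50,000 cells/well, DMEM, 384-well plates), a PRR agonist followed 1 h later, and cells stayed at 37 °C, 5% CO2. Twenty hours on, supernatant was assayed for IRF (QuantiLuc luminescence) and NF-κB (QuantiBlue, 620 nm absorbance), and wells under 70% of agonist-control IncuCyte confluency in both mask sets were marked cytotoxic.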
# RAW-Dual [2] = test: NF-kB SEAP reporter activity, fold change vs agonist alone; higher = enhanced NF-kB activity
# Method in brief: as §1
# RAW-Dual [3] = test: NF-kB SEAP reporter activity, fold change vs agonist alone; cytotoxicity flag (confluency mask): not cytotoxic; higher = enhanced NF-kB activity
# Method in brief: as §1
# [4] = agonist: ODN 1826 (TLR9) 0.5 ug/mL
# [5] = agonist: Pam2CSK4 (TLR2/6) 0.1 ug/mL
# [6] = agonist: Pam3CSK4 (TLR2/1) 0.1 ug/mL
# [7] = library stock concentration (final ~1000-fold dilution): 10 mM, cytotoxicity flag (confluency mask): cytotoxic (confluency <70% of control), agonist: Imiquimod (TLR7) […]
# [8] = library stock concentration (final ~1000-fold dilution): 10 mM, cytotoxicity flag (confluency mask): cytotoxic (confluency <70% of control), agonist: MPLA (TLR4) […]
# [9] = library stock concentration (final ~1000-fold dilution): 10 mM, cytotoxicity flag (confluency mask): not cytotoxic, agonist: Imiquimod (TLR7) […]
# [10] = library stock concentration (final ~1000-fold dilution): 10 mM, cytotoxicity flag (confluency mask): not cytotoxic, agonist: MPLA (TLR4) […]
smiles,measurement,setting,value
Cc1cc2c(F)c(Oc3ncnn4cc(OCC(C)OC(=O)C(C)N)c(C)c34)ccc2[nH]1 (stereo not drawn) (library stock concentration (final ~1000-fold dilution): 10 mM),NF-kB SEAP reporter activity,RAW-Dual [1]; agonist: LPS (TLR4) 0.1 ug/mL,1.52
same,NF-kB SEAP reporter activity,RAW-Dual [1]; [4],0.94
same,NF-kB SEAP reporter activity,RAW-Dual [1]; [5],0.759
same,NF-kB SEAP reporter activity,RAW-Dual [1]; [6],1.13
Cc1cc2c(F)c(Oc3ncnn4cc(OCC(C)OC(=O)C(C)N)c(C)c34)ccc2[nH]1 (stereo not drawn),NF-kB SEAP reporter activity,RAW-Dual [2]; [7],1.98
same,NF-kB SEAP reporter activity,RAW-Dual [2]; [8],1.72
Nc1ccn(CC(CO)OCP(=O)(O)O)c(=O)n1 (stereo not drawn) (library stock concentration (final ~1000-fold dilution): 10 mM water),NF-kB SEAP reporter activity,RAW-Dual [3]; agonist: LPS (TLR4) 0.1 ug/mL,1.2
same,NF-kB SEAP reporter activity,RAW-Dual [3]; [4],1.23
same,NF-kB SEAP reporter activity,RAW-Dual [3]; [5],1.32
same,NF-kB SEAP reporter activity,RAW-Dual [3]; [6],1.29
Nc1ccn(CC(CO)OCP(=O)(O)O)c(=O)n1 (stereo not drawn),NF-kB SEAP reporter activity,"RAW-Dual [2]; library stock concentration (final ~1000-fold dilution): 10 mM water, cytotoxicity flag (confluency mask): not cytotoxic, agonist: Imiquimod (TLR7) […]",0.956
same,NF-kB SEAP reporter activity,"RAW-Dual [2]; library stock concentration (final ~1000-fold dilution): 10 mM water, cytotoxicity flag (confluency mask): not cytotoxic, agonist: MPLA (TLR4) […]",1.04
O=C(c1cn(Cc2cncn2Cc2ccc(Br)cc2)cc1-c1cccc2ccccc12)N1CCOCC1 (library stock concentration (final ~1000-fold dilution): 10 mM),NF-kB SEAP reporter activity,RAW-Dual [3]; agonist: LPS (TLR4) 0.1 ug/mL,2.82
same,NF-kB SEAP reporter activity,RAW-Dual [3]; [4],1.54
same,NF-kB SEAP reporter activity,RAW-Dual [3]; [5],0.96
same,NF-kB SEAP reporter activity,RAW-Dual [3]; [6],1.16
O=C(c1cn(Cc2cncn2Cc2ccc(Br)cc2)cc1-c1cccc2ccccc12)N1CCOCC1,NF-kB SEAP reporter activity,RAW-Dual [2]; [9],1.35
same,NF-kB SEAP reporter activity,RAW-Dual [2]; [10],1.46
O=C1NC(=O)C(c2cn3c4c(cccc24)CCC3)C1c1c[nH]c2ccccc12 (stereo not drawn) (library stock concentration (final ~1000-fold dilution): 10 mM),NF-kB SEAP reporter activity,RAW-Dual [3]; agonist: LPS (TLR4) 0.1 ug/mL,3.41
same,NF-kB SEAP reporter activity,RAW-Dual [3]; [4],2.7
same,NF-kB SEAP reporter activity,RAW-Dual [3]; [5],1.49
same,NF-kB SEAP reporter activity,RAW-Dual [3]; [6],1.4
O=C1NC(=O)C(c2cn3c4c(cccc24)CCC3)C1c1c[nH]c2ccccc12 (stereo not drawn),NF-kB SEAP reporter activity,RAW-Dual [2]; [9],2.44
same,NF-kB SEAP reporter activity,RAW-Dual [2]; [10],1.84
Cl.Clc1cccc(-c2nnnn2Cc2cccnc2)c1Cl,NF-kB SEAP reporter activity,RAW-Dual [2]; [9],1
same,NF-kB SEAP reporter activity,RAW-Dual [2]; [10],1.06
Cl.Clc1cccc(-c2nnnn2Cc2cccnc2)c1Cl (library stock concentration (final ~1000-fold dilution): 10 mM),NF-kB SEAP reporter activity,RAW-Dual [3]; agonist: LPS (TLR4) 0.1 ug/mL,1.07
same,NF-kB SEAP reporter activity,RAW-Dual [3]; [4],0.95
same,NF-kB SEAP reporter activity,RAW-Dual [3]; [5],1.04
same,NF-kB SEAP reporter activity,RAW-Dual [3]; [6],0.958
CC1COC2Cn3cc(C(=O)NCc4ccc(F)cc4F)c(=O)c(O)c3C(=O)N12 (stereo not drawn),NF-kB SEAP reporter activity,RAW-Dual [2]; [9],0.969
same,NF-kB SEAP reporter activity,RAW-Dual [2]; [10],1.11
CC1COC2Cn3cc(C(=O)NCc4ccc(F)cc4F)c(=O)c(O)c3C(=O)N12 (stereo not drawn) (library stock concentration (final ~1000-fold dilution): 10 mM),NF-kB SEAP reporter activity,RAW-Dual [3]; agonist: LPS (TLR4) 0.1 ug/mL,1.38
same,NF-kB SEAP reporter activity,RAW-Dual [3]; [4],1.03
same,NF-kB SEAP reporter activity,RAW-Dual [3]; [5],0.808
same,NF-kB SEAP reporter activity,RAW-Dual [3]; [6],0.866
CCC1C(=O)N(C)c2cnc(Nc3ccc(C(=O)NC4CCC(N5CCN(CC6CC6)CC5)CC4)cc3OC)nc2N1C(C)C (stereo not drawn),NF-kB SEAP reporter activity,RAW-Dual [2]; [9],0.55
same,NF-kB SEAP reporter activity,RAW-Dual [2]; [10],0.684
COc1cc(OC2CCN(C)CC2)ccc1Nc1ncc2c(n1)n(C1CCCC1)c(=O)n2C,NF-kB SEAP reporter activity,RAW-Dual [2]; [9],1.11
same,NF-kB SEAP reporter activity,RAW-Dual [2]; [10],0.875
COc1cc(C(=O)NC2CCN(C)CC2)ccc1Nc1ncc2c(n1)N(C1CCCC1)CC(F)(F)C(=O)N2C (library stock concentration (final ~1000-fold dilution): 10 mM),NF-kB SEAP reporter activity,RAW-Dual [1]; agonist: LPS (TLR4) 0.1 ug/mL,5.16
same,NF-kB SEAP reporter activity,RAW-Dual [1]; [4],0.745
same,NF-kB SEAP reporter activity,RAW-Dual [1]; [5],1.3
same,NF-kB SEAP reporter activity,RAW-Dual [1]; [6],3.04
C=CC(=O)Nc1cccc(Nc2nc(Nc3ccc(NC4CN(CCF)C4)cc3OC)ncc2C(F)(F)F)c1,NF-kB SEAP reporter activity,RAW-Dual [2]; [9],1.26
same,NF-kB SEAP reporter activity,RAW-Dual [2]; [10],1.53
COc1cc(C(=O)NC2CCN(C)CC2)ccc1Nc1ncc2c(n1)N(C1CCCC1)CC(F)(F)C(=O)N2C,NF-kB SEAP reporter activity,RAW-Dual [2]; [7],1.71
same,NF-kB SEAP reporter activity,RAW-Dual [2]; [8],2.85
CCC1C(=O)N(C)c2cnc(Nc3ccc(C(=O)NC4CCN(C)CC4)cc3OC)nc2N1C1CCCC1 (stereo not drawn),NF-kB SEAP reporter activity,RAW-Dual [2]; [7],2.21
same,NF-kB SEAP reporter activity,RAW-Dual [2]; [8],0.949
COc1cc(OC2CCN(C)CC2)ccc1Nc1ncc2c(n1)n(C1CCCC1)c(=O)n2C (library stock concentration (final ~1000-fold dilution): 10 mM),NF-kB SEAP reporter activity,RAW-Dual [3]; agonist: LPS (TLR4) 0.1 ug/mL,1.17
same,NF-kB SEAP reporter activity,RAW-Dual [3]; [4],0.955
same,NF-kB SEAP reporter activity,RAW-Dual [3]; [5],0.964
same,NF-kB SEAP reporter activity,RAW-Dual [3]; [6],1.16
CCC1C(=O)N(C)c2cnc(Nc3ccc(C(=O)NC4CCN(C)CC4)cc3OC)nc2N1C1CCCC1 (stereo not drawn) (library stock concentration (final ~1000-fold dilution): 10 mM),NF-kB SEAP reporter activity,RAW-Dual [1]; agonist: LPS (TLR4) 0.1 ug/mL,0.276
same,NF-kB SEAP reporter activity,RAW-Dual [1]; [4],1.3
same,NF-kB SEAP reporter activity,RAW-Dual [1]; [5],1.54
same,NF-kB SEAP reporter activity,RAW-Dual [1]; [6],3.64
Cc1cc(Nc2ncc3c(n2)N(C)C(=O)N(c2cc(NC(=O)c4cccc(C(F)(F)F)c4)ccc2C)C3)n(C)n1 (library stock concentration (final ~1000-fold dilution): 10 mM),NF-kB SEAP reporter activity,RAW-Dual [1]; agonist: LPS (TLR4) 0.1 ug/mL,0.283
same,NF-kB SEAP reporter activity,RAW-Dual [1]; [4],0.186
same,NF-kB SEAP reporter activity,RAW-Dual [1]; [5],0.0623
same,NF-kB SEAP reporter activity,RAW-Dual [1]; [6],0.124
Cc1cc(Nc2ncc3c(n2)N(C)C(=O)N(c2cc(NC(=O)c4cccc(C(F)(F)F)c4)ccc2C)C3)n(C)n1,NF-kB SEAP reporter activity,RAW-Dual [2]; [7],0.128
same,NF-kB SEAP reporter activity,RAW-Dual [2]; [8],0.265
CCC(=O)Nc1cccc(Oc2nc(Nc3ccc(N4CCN(C)CC4)cc3OC)ncc2Cl)c1,NF-kB SEAP reporter activity,RAW-Dual [2]; [7],1.1
same,NF-kB SEAP reporter activity,RAW-Dual [2]; [8],1.7
C=CC(=O)Nc1cccc(Nc2nc(Nc3ccc(NC4CN(CCF)C4)cc3OC)ncc2C(F)(F)F)c1 (library stock concentration (final ~1000-fold dilution): 10 mM),NF-kB SEAP reporter activity,RAW-Dual [3]; agonist: LPS (TLR4) 0.1 ug/mL,0.561
same,NF-kB SEAP reporter activity,RAW-Dual [3]; [4],0.536
same,NF-kB SEAP reporter activity,RAW-Dual [3]; [5],0.359
same,NF-kB SEAP reporter activity,RAW-Dual [3]; [6],0.725
CCC(=O)Nc1cccc(Oc2nc(Nc3ccc(N4CCN(C)CC4)cc3OC)ncc2Cl)c1 (library stock concentration (final ~1000-fold dilution): 10 mM),NF-kB SEAP reporter activity,RAW-Dual [1]; agonist: LPS (TLR4) 0.1 ug/mL,1.65
same,NF-kB SEAP reporter activity,RAW-Dual [1]; [4],0.875
same,NF-kB SEAP reporter activity,RAW-Dual [1]; [5],0.603
same,NF-kB SEAP reporter activity,RAW-Dual [1]; [6],1.02
CCC1C(=O)N(C)c2cnc(Nc3ccc(C(=O)NC4CCC(N5CCN(CC6CC6)CC5)CC4)cc3OC)nc2N1C(C)C (stereo not drawn) (library stock concentration (final ~1000-fold dilution): 10 mM),NF-kB SEAP reporter activity,RAW-Dual [3]; agonist: LPS (TLR4) 0.1 ug/mL,5.71
same,NF-kB SEAP reporter activity,RAW-Dual [3]; [4],0.977
same,NF-kB SEAP reporter activity,RAW-Dual [3]; [5],1.95
same,NF-kB SEAP reporter activity,RAW-Dual [3]; [6],0.886
